What all share (type): functional
Assay [1] concerns the target Solute carrier family 2, facilitated glucose transporter member 1 (Homo sapiens) (UniProt P11166). As to the kind of experiment: ST_JUDE_LEISH: Cytotoxicity at 2uM final concentration against transgenic Leishmania Mexicana promastigotes LmGLUT1 that are glucose transport deficient and complemented with the human glucose transporter GLUT1. Activity is measured by DNA content using SYBR green in vitro.

Assay [2] concerns the target Hexose transporter 1 (Plasmodium falciparum) (UniProt O97467). As to the kind of experiment: ST_JUDE_LEISH: Cytotoxicity at 2uM final concentration against transgenic Leishmania Mexicana promastigotes LmPfHT that are glucose transport deficient and complemented with the Plasmodium falciparum hexose transporter. Activity is measured by DNA content using SYBR green in vitro.

Assay [3] has as its target Glucose transporter (Leishmania mexicana) (UniProt O61059). As to the kind of experiment: ST_JUDE_LEISH: Cytotoxicity at 2uM final concentration against transgenic Leishmania Mexicana promastigotes LmGT2 that are glucose transport deficient and complemented with the L. Mexicana glucose transporter 2. Activity is measured by DNA content using SYBR green in vitro.

Sequence of Solute carrier family 2, facilitated glucose transporter member 1 (Homo sapiens) (P11166 whole entry): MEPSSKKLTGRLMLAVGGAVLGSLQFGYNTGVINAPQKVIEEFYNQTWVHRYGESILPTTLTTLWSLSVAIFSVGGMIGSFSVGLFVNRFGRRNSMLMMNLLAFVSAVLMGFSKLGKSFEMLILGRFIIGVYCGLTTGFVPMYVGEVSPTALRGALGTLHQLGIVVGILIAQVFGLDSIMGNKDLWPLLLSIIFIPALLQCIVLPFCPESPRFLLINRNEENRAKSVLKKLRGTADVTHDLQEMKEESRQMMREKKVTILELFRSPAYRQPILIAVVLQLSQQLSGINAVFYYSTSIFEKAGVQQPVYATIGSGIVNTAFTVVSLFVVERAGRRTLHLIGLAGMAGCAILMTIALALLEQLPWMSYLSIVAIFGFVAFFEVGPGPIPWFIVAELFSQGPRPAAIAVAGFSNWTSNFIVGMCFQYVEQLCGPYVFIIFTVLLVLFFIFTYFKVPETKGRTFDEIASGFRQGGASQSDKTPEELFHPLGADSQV

In the case of `COc1cc2c(c(Cl)c1OC)CCN(Cc1ccccc1)CC2c1ccc(C(N)=O)cc1` (stereo not drawn), the inhibition in assay [1] was determined as 2.24%; in assay [2], 1.77%; in assay [3], 1.62%.

On to `Cc1oc(-c2cccc(Oc3ccccc3)c2)nc1CN(Cc1cnn(C)c1)C(C)C`, for which the figures for the inhibition in assay [1], in assay [2] and in assay [3] were 1.56%, 1.15% and 1.83%, respectively.

`Oc1ccccc1Nc1nc(NCc2ccco2)c2ccccc2n1`: the figures for the inhibition in assay [1], in assay [2] and in assay [3] were 15.3%, 13.6% and 4.56%, respectively.

As to `COc1cc(CN2CCC(N3CCc4cc(NC(=O)c5cc(C)on5)ccc43)C2)ccc1F` (stereo not drawn), the inhibition in assay [1] stood at 2.18%; in assay [2], 2.25%; in assay [3] it was 3.34%.

Regarding `O=C(C=Cc1ccc(Cl)c(Cl)c1)NCCCCCN1CCC(CCCNC(=O)c2ccc3c(c2)OCO3)CC1`, the inhibition in assay [1] is 4.5%; in assay [2], 4.24%; in assay [3], -3.71%.

Take `COc1cc2nc(N3CCC(CNC(=O)c4ccc(OC(F)(F)F)cc4)CC3)nc(N)c2cc1OC`: the inhibition in assay [1] was -0.03%; in assay [2], 0.04%; in assay [3], 0.16%.

Turning to `COc1cccc(CCc2nc3c(N4CCC(Cc5ccccc5)CC4)cccc3n2CC2CNCCO2)c1` (stereo not drawn), the inhibition was 9.36% in assay [1], 9.47% in assay [2] and 8.5% in assay [3].

With `Cc1[nH]c(C)c(-c2ccc(-c3ccc(OC(F)(F)F)cc3)cc2)c(=O)c1Cl`, the inhibition is 4.71% in assay [1], 3.77% in assay [2] and -2.04% in assay [3].

As to `Cc1ccc(NC(=O)NCCCCCN2CCC(c3c[nH]c4ccccc34)CC2)cc1I`, the inhibition in assay [1] amounted to 3.96%; in assay [2] it was 3.64%; in assay [3] it was 3.15%.

Consider `O=C1COC2(CN1C1CCN(Cc3ccc(O)cc3Cl)C1)c1ccccc1-c1ccccc12` (stereo not drawn), for which the inhibition in assay [1] stood at 2.42%; in assay [2] it was 2.74%; in assay [3], 1.29%.

As for `CN1CCCc2cc(NC(=O)C=Cc3ccc(-c4ccc(F)cc4F)o3)ccc2C1`, the inhibition in assay [1] was determined as 6.23%; in assay [2], 5.24%; in assay [3] it was 8.04%.

For the compound `Cc1noc(C)c1-c1cccc(CNCc2cccc(-c3cccc(-c4nc5ccccc5[nH]4)c3)c2)c1`, the inhibition in assay [1] stood at 0.14%; in assay [2] it was 1.29%; in assay [3], 0.09%.

In the case of `CN1CCN(c2ccc(Nc3ccnc4ccc(-c5ccccc5)cc34)cc2)CC1`, the results for the inhibition in assay [1], in assay [2] and in assay [3] were 1.32%, 1.83% and -1.67%, respectively.

For the compound `COc1ccc2cc(CNCCCCCCNCc3ccc4cc(OC)ccc4c3)ccc2c1`, the inhibition was found to be 107% in assay [1], 107% in assay [2] and 103% in assay [3].

On to `Cc1ccc(-c2nnc(Nc3ccc(CC(N)=O)cc3)c3ccccc23)cc1S(=O)(=O)NCC1CCCO1` (stereo not drawn), for which the inhibition amounted to 6.25% in assay [1], 7.99% in assay [2] and 2.36% in assay [3].

Consider `OC1=C2C(=Nc3ccccc3SC2c2cccs2)c2ccccc21` (stereo not drawn), for which the inhibition in assay [1] turned out to be 12.2%; in assay [2], 10.8%; in assay [3] it was 1.64%.

Consider `O=C(Nc1ccc(Cl)cc1)c1cc(Cl)ccc1NC(=O)C1CCc2ccccc2O1` (stereo not drawn), for which the values for the inhibition in assay [1], in assay [2] and in assay [3] were 5.48%, 2.53% and 1.56%, respectively.

For `Oc1ccc(C=NNC(S)=Nc2cccc3ccccc23)c(O)c1`, the results for the inhibition in assay [1], in assay [2] and in assay [3] were 4.86%, 4.96% and 2.47%, respectively.

With `COc1cccc2c(N/N=C/c3cccc([N+](=O)[O-])c3)ccnc12`, the results for the inhibition in assay [1], in assay [2] and in assay [3] were 13.4%, 10.8% and 8.14%, respectively.

For the compound `CCCC(CNCc1cccc(OC(F)(F)C(F)F)c1)CNc1cc(=O)c2ccccc2[nH]1` (stereo not drawn), the inhibition in assay [1] is -0.75%; in assay [2] it was -0.41%; in assay [3] it was -4.05%.

`Nc1c(Cl)cc(C(O)CNCCCCCCOCCc2ccc(O)cc2)cc1Cl` (stereo not drawn): the figures for the inhibition in assay [1], in assay [2] and in assay [3] were -0.61%, -1.55% and -2.56%, respectively.

With `CCOc1ccc2c(=NN=Cc3cc(OC)c(OC)cc3OC)cc(C)[nH]c2c1`, the inhibition was 3.1% in assay [1], 2.65% in assay [2] and -1.87% in assay [3].

In the case of `O=C(NC1CC1)c1ccc(N2CCC(COc3cccc(F)c3)CC2)nc1`, the inhibition was determined as 5.26% in assay [1], 4.16% in assay [2] and 6.94% in assay [3].

On to `Cc1ccnc(-n2c(C)cc(C=C3SC(=Nc4ccccc4)N(Cc4ccco4)C3=O)c2C)c1`, for which the inhibition in assay [1] came out at 2.02%; in assay [2], 2.85%; in assay [3], 4.69%.

For the compound `Cc1cc(CN2CC[C@H](NC(=O)c3ccc(Cl)c(Cl)c3)C2)ccc1OCCCN(C)C`, the inhibition in assay [1] was -2.61%; in assay [2] it was -3.17%; in assay [3], -2.57%.

As for `CNC(=O)c1ccc2nc(-c3ccc(-c4ccccc4)cc3)n(CC3CCN(CC4CCCC4)CC3)c2c1`, the inhibition in assay [1] was determined as 1.8%; in assay [2], 0.69%; in assay [3], 1.13%.

As for `Cc1cccc2nc(-c3cccc(-c4cccc(CN5CCN(c6ccc(C#N)cn6)CC5)c4)c3)[nH]c12`, the results for the inhibition in assay [1], in assay [2] and in assay [3] were 11.6%, 10.3% and 9.4%, respectively.

As for `Brc1ccc(Nc2nc3ccccc3nc2Nc2ccc(Br)cc2)cc1`, the inhibition amounted to 9.39% in assay [1], 6.78% in assay [2] and 9.68% in assay [3].

For the compound `CC1(C)N=C(N)N=C(N)C1c1ccc(Cl)c(Cl)c1` (stereo not drawn), the inhibition turned out to be 0.69% in assay [1], 2.94% in assay [2] and 1.36% in assay [3].

For the compound `Cc1ccccc1/N=C1\NC(=S)N(c2cccc(C(F)(F)F)c2)C12CCC(C(C)(C)C)CC2` (stereo not drawn), the inhibition in assay [1] is 2.78%; in assay [2], 2.68%; in assay [3] it was 2.58%.

For the compound `COc1ccc(CN2CCCC(C(=O)c3ccc(C(F)(F)F)cc3)C2)c(O)c1` (stereo not drawn), the inhibition came to 4.79% in assay [1], 4.48% in assay [2] and 3.56% in assay [3].

Regarding `Fc1ccc(Nc2ccnc3cc(-c4ccc(CNCCN5CCOCC5)o4)ccc23)c(Cl)c1`, the inhibition in assay [1] was determined as 2.04%; in assay [2] it was 2.02%; in assay [3] it was 2.34%.

`COc1cc(F)c2nccc([C@@H](O)CN3CCC(NCc4ccc5c(n4)NC(=O)CS5)C(F)C3)c2c1` (stereo partly drawn): the inhibition in assay [1] came out at 3.18%; in assay [2], 3.06%; in assay [3] it was 3.18%.

In the case of `CC(C)N1CCC(N(Cc2ccc(-c3ccc(C(F)(F)F)cc3)cc2)C(=O)Cn2c(CCc3cccc(F)c3F)cc(=O)c3cn(C)nc32)CC1`, the results for the inhibition in assay [1], in assay [2] and in assay [3] were 10.3%, 8.4% and 13%, respectively.

As for `CCn1cnc2c(N3CCCCS3(=O)=O)cc(C(=O)N[C@@H](Cc3ccccc3)[C@H](O)CNC3CCOCC3)cc21`, the inhibition was determined as 3.99% in assay [1], 2.96% in assay [2] and 3.34% in assay [3].

Turning to `Clc1ccccc1C=NN=c1cc[nH]c2ccccc12`, the results for the inhibition in assay [1], in assay [2] and in assay [3] were 3.99%, 5.58% and 5.41%, respectively.

The values are drawn from ChEMBL document CHEMBL3433997, “St. Jude Leishmania screening dataset” (2016).
